High-throughput results: PubChem BioAssay, National Center for Advancing Translational Sciences (NCATS)
D1 PAM = Potentiators of Human D1 Dopamine Receptor: qHTS; D(1A) dopamine receptor (Homo sapiens), P21728; potentiation, % at 10 µM; HEK293 TREx D1 cells, calcium flux, dopamine EC20 potentiation; 0.036% of 360,000 active; in the data active means potentiation above about 30%; further: 0% is about no effect
Target sequence (P21728 whole entry, looked up): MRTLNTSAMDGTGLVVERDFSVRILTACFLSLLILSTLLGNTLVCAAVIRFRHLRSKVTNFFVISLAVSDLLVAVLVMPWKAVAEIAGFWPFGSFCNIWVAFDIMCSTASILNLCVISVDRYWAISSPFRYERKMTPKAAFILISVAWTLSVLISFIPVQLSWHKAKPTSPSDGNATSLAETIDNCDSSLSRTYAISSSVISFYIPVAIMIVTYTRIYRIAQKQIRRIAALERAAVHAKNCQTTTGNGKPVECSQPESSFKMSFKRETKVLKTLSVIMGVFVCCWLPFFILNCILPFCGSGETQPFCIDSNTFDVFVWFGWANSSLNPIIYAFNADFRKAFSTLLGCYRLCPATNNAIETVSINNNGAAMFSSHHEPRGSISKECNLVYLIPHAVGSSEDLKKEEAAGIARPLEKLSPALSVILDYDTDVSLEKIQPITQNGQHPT
D1 antag = Antagonist of Human D 1 Dopamine Receptor: qHTS. activity change, negative = inhibition, % at 10 µM. HEK293 TREx D1 cells, calcium flux, dopamine EC80; hits give low values. 3.2% of 360,000 active; in the data active means activity change below about -30%; further: on the % scale 0 is the no-effect control and ±100 the full control effect
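HEK293 T-REx cells expressing inducible, force-coupled D1 receptor; no-wash Ca dye, 30–90 min RT. Cmpd → 180 s read at 1 Hz → EC80 DA → 180 s read.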
D1 ag = Allosteric Agonists of the Human D1 Dopamine Receptor: qHTS; activation, % at 2 µM; 1% of 360,000 active; AID 504660, 2011; D(1A) dopamine receptor (Homo sapiens), P21728; HEK293 T-REx D1 cells, calcium flux, agonist mode; further: 0% is about no effect
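Inducible HEK293 T-REx D1 cells, force-coupled to calcium signalling, were plated at 4000 cells/well with tetracycline and held overnight at 30 C. After no-wash calcium dye loading, compound-evoked calcium rise over 180 s flagged agonists.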
LDHA inh = qHTS assay for inhibitors of human lactate dehydrogenase; L-lactate dehydrogenase A chain (Homo sapiens), P00338; purified LDHA, NADH/diaphorase-resazurin fluorescence; hits give low values; activity change, % (values are at about 110 or 230 µM); 0.15% of 480,000 active; in the data active means activity change below about -30%;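 further: plate controls were DMSO wells for no effect and wells without enzyme for full effect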
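Enzyme activity of human lactate dehydrogenase 5 (2 nM; 0.06 mM NADH, 0.2 mM pyruvate, 5 min, RT) is measured via a resazurin/diaphorase fluorescence readout of residual NADH.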
TRHR ag = qHTS for Small Molecule Agonists and Allosteric Enhancers of Human TRH Receptor: Primary Screen for Agonists; 0.18% of 360,000 active; AID 493084, 2011; TRHR cells, calcium flux fluo-8, FDSS agonist mode; activation, % at 2 µM; further: 0% is about no effect
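TRHR-expressing cells, plated overnight in medium with 10% serum, were loaded with fluo-8 calcium dye at room temperature. After a 10 s baseline, library compound was pin-added and calcium release was recorded kinetically (ex 480/em 530) as agonist response.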
TRHR enhancer = qHTS for Small Molecule Agonists and Allosteric Enhancers of Human TRH Receptor: Primary Screen for Enhancers | enhancement, % at 2 µM | Thyrotropin-releasing hormone receptor (Homo sapiens), P34981 | AID 493056, 2011 | 0.66% of 360,000 active | TRHR cells, fluo-8 calcium fluorescence, EC20 TRH enhancement; in the data active means enhancement above about 30%; further: 0% is about no effect
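Enhancer read-out: after compound pinning and an initial kinetic agonist-mode read, an EC20 of TRH (10 nM final) was injected and fluo-8 calcium signal (Ex 480/Em 530) followed at 1 s/cycle for 100 cycles in TRHR-expressing cells.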
* = called active by the depositor; . = no result given; ! = not confirmed by another sample. Rows were chosen to be rich in hits. Some 3.6% of all compounds tested hit in one or more screens of this group. Unless noted, no stated cut-off is given here; in the data, active means activation above about 30%; inactive means the rest.

SMILES | D1 PAM | D1 antag | D1 ag | LDHA inh | TRHR ag | TRHR enhancer
Cc1ccc(OC(=O)c2ccc(Br)o2)cc1 | 3.7 | -47.9* | 101.9* | -5.4 | 0.4 | -5.4
O=S(=O)(c1cccc(NC(=S)N2CCN(c3cccc(Cl)c3)CC2)c1)C(F)F | -10.3 | -4.0 | 3.0 | -0.8 | -1.2 | 2.9
c1ccc(Nc2c(-c3ccco3)nc3ccccn23)cc1 | -3.5 | 6.0 | 0.5 | 1.9 | -0.6 | -1.2
COC(=O)c1c(C)sc(-c2c(-c3ccc(F)cc3)[nH]c3[nH]c(=O)[nH]c(=O)c23)c1O | 1.9 | 1.1 | 131.0* | -4.3 | 56.4* | 7.8
CCOc1cc(C2C(C#N)=C(N)Oc3cc4c(cc32)OCO4)c(Br)cc1OC (stereo unspecified) | . | . | . | 22.4 | . | .
O=C(CSC12CC3CC(CC(C3)C1)C2)NCCc1ccc(F)cc1 | . | . | . | -0.3 | . | .
CC(C)CC(C(=O)NCc1ccccn1)N1C(=O)c2ccccc2C1=O (stereo unspecified) | -0.3 | 1.3 | 1.3 | 0.3 | -0.5 | 12.7
Cc1cc(C(=O)OCC(=O)c2cccc3ccccc23)c2ccccc2n1 | . | . | . | -35.4* | . | .
CC1CCN(CCCCOc2ccccc2-c2ccccc2)CC1 | -6.3 | -59.2* | 19.6 | -15.6 | 0.7 | 5.5
CC(=O)c1c(C)n(C)c2ccc(OC(=O)c3ccc([N+](=O)[O-])cc3)cc12 | 1.2 | -0.9 | 5.6 | 1.4 | 0.3 | 39.7*
CSc1ccc(Cl)c(C(=O)OCC(=O)NCc2ccc3c(c2)OCO3)c1 | . | . | . | -5.9 | . | .
COc1cc(NC(=O)c2ccc(F)cc2)ccc1NC(=O)c1cc2ccccc2o1 | -8.8 | -33.2* | 0.9 | 0.0 | -0.3 | 6.1
COc1ccc(Cn2ccnc2SCC(=O)Nc2ccccc2F)cc1 | -6.2 | -30.9* | 2.3 | 0.4 | -0.9 | -4.7
CC(C)CN(CC(C)C)S(=O)(=O)N1CCC(C(=O)NCc2ccc(F)cc2)CC1 | -9.4 | -67.3* | 27.6 | -12.9 | -0.7 | 13.6
Cc1cc(C)c2cccc(C)c2n1 | . | . | . | 2.8 | . | .
COc1cccc(-c2cccc(NC(=O)C3CCN(Cc4nccs4)CC3)c2)c1 | -0.6 | -1.3 | 0.2 | -1.8 | -0.2 | -4.6
CCOC(=O)c1c(C)[nH]c(C(=O)NCCc2ccc(Cl)cc2)c1C | . | . | . | 8.5 | . | .
COc1cccc(/C=C/C(=O)OCC(=O)NCC2CCCO2)c1 (stereo unspecified) | -2.3 | 16.4 | 3.7 | -0.1 | 0.3 | -0.4
O=C(COc1ccc2c(=O)c(-c3ccc(Cl)cc3)coc2c1)Nc1ccc2c(c1)OCO2 | . | . | . | -9.4 | . | .
Cc1ccc(S(=O)(=O)Nc2ccc3cn[nH]c3c2)c(C)c1 | -7.3 | -20.6 | 4.2 | -12.3 | -0.5 | -0.7
Cc1cccc(NC(=O)C(Sc2ccccc2)c2ccccc2)c1C (stereo unspecified) | . | . | . | -1.8 | . | .
CCc1nnc(SCC(=O)N2CCc3ccccc32)n1CC | -5.9 | -3.2 | 1.0 | -3.9 | 2.1 | 3.1
CCc1ccc(O)c(CNCCNCc2cc(CC)ccc2O)c1 | -1.6 | -8.9 | 30.6* | 1.1 | 0.2 | 8.8
Nn1c(SCC(=O)Nc2ccc3c(c2)OCCO3)nnc1-c1cccnc1 | -1.1 | -37.4* | 2.2 | -3.3 | 0.2 | -5.3
COc1ccc(C)cc1Nc1n[n+](-c2ccccc2)c(-c2c(Cl)cccc2Cl)s1 | -10.6 | -25.3 | 32.4* | 2.5 | 0.2 | -6.2
SMILES | D1 PAM | D1 antag | D1 ag | LDHA inh | TRHR ag | TRHR enhancer
CC(CNC(=O)c1nccnc1N)c1ccccc1 (stereo unspecified) | . | . | . | -4.3 | . | .
COc1cc(/C=C2\COC/C(=C\c3ccc(O)c(OC)c3)C2=O)ccc1O | 2.2 | -8.7 | 12.3 | 1.7 | 1.5 | 2.9
Cc1nc2ccc(NC(=O)c3cc([N+](=O)[O-])cc([N+](=O)[O-])c3Cl)cc2s1 | -3.4 | -54.6* | 0.9 | 6.6 | -0.4 | 12.9
Cn1c(SCc2c(F)cccc2Cl)nc2c(c1=O)SCC2 | -8.2 | -30.8* | 1.6 | -1.6 | -1.2 | -8.0
CC1CCCCC1NC(=O)CN(C)Cc1ccc(C(F)(F)F)cc1 (stereo unspecified) | . | . | . | 12.3 | . | .
COc1cc(OC)c(NS(=O)(=O)c2cc(-c3n[nH]c(=O)c4c3CCCC4)ccc2C)cc1Cl | . | . | . | 0.9 | . | .
O=C(NCc1cccc(OC(F)F)c1)c1cccc(-n2cnnn2)c1 | . | . | . | -10.4 | . | .
CN(CCCNC(=O)c1cc2cc(F)ccc2[nH]1)Cc1ccccc1 | . | . | . | 8.1 | . | .
Cc1ccc2nc(CSc3ccc4ccccc4n3)cc(=O)n2c1 | . | . | . | 7.9 | . | .
Clc1ccc(Cn2c(-c3cccnc3Cl)nc3ccccc32)cc1 | -6.6 | -44.8* | 2.1 | 2.4 | 0.6 | -4.1
CCOC(=O)C(Cc1cc(C(C)=O)ccc1OC(C)C)C(=O)OCC | -2.0 | -34.1* | -1.4 | -3.9 | -1.4 | -18.5
COc1ccc(/C=C/c2nc(C#N)c(N(C)C)o2)cc1OC | . | . | . | 0.6 | . | .
COc1ccc(CCN2CC(C(=O)Nc3ccc4c(c3)OCO4)CC2=O)cc1OC (stereo unspecified) | 0.1 | -4.0 | 2.9 | -4.9 | -0.1 | -11.3
COc1ccc(/C=C/C(=O)Nc2ccc(-c3nnc4n3CCCCC4)cc2)c(OC)c1 | 9.1 | -16.0 | 3.4 | 0.4 | -0.3 | 34.6*
Cc1cc(C)n(-c2nc3ccccc3nc2Nc2ccccc2Cl)n1 | . | . | . | -5.5 | . | .
CCOc1ccccc1-n1nnnc1SCC(=O)N(C)C1CCS(=O)(=O)C1 (stereo unspecified) | . | . | . | -0.1 | . | .
COc1ccc(-c2noc(CSc3nnc(C)n3-c3cccc(C)c3)n2)cc1 | -2.1 | -34.3* | 9.7 | 3.6 | -0.4 | -1.7
Cc1ccc(C)c(NC(=O)Cn2c(-c3nonc3N)nc3ccccc32)c1 | -2.6 | -10.2 | 4.0 | -32.5*! | 0.5 | -3.1
CN(C)c1ccc(/C=N/NC(=O)c2ccc3c(c2)OCO3)cc1 | -3.2 | -30.1* | 1.8 | -12.6 | -0.2 | 2.1
CCCCCC(C(=O)O)C(C)CC(=O)NC1CCCCC1 (stereo unspecified) | -0.3 | -3.9 | 2.5 | -8.4 | -0.1 | 38.4*
